Test results reported in the supplement of paper PMC6555819.

Tests used:
Test in all cases: PBM binding z-score (relative to random genomic background probes); higher = stronger binding; sequences stand for … in GC…GCGATTGACAGCGTAGAATGAAGG
[1] = tested on: RARb homodimer (NR concentration 270 nM)
How it was run: (§1)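 For binding z-scores, the reference was random background probes on custom Agilent 4×180K protein-binding microarrays. These arrays were incubated 1 h with ligand-free nuclear receptor dimers in PBS pH 7.4, 2% milk, 0.02% Triton X-100, 1 mM DTT, 0.2 mg/mL BSA and 0.4 mg/ml salmon testes DNA. Fluorescence was scanned after antibody detection of each partner (one per run) and regression-normalized.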

[2] = tested on: RARg:RXRa (NR concentration 270 nM, RXRa partner concentration 90 nM)
How it was run: as §1

[3] = tested on: RARg homodimer (NR concentration 270 nM)
How it was run: as §1

[4] = tested on: RXRa DBDmut IVT, anti-RXR (DBD mutation: RXRa K156A/R161A, NR concentration 90 nM)
How it was run: as §1

[5] = tested on: RXRa homodimer (NR concentration 180 nM)
How it was run: as §1

[6] = tested on: THRa:RXRa (NR concentration 90 nM, RXRa partner concentration 90 nM)
How it was run: as §1

[7] = tested on: THRa homodimer (NR concentration 90 nM)
How it was run: as §1

[8] = tested on: VDR:RXRa (NR concentration 270 nM, RXRa partner concentration 90 nM)
How it was run: as §1

[9] = tested on: VDR homodimer (NR concentration 270 nM)
How it was run: as §1

Sequence: ATACCAAGGTGATCGTGAGGTCGTTGATACTAAC
- PBM binding z-score [1]: 1.73
- PBM binding z-score [2]: 2.06
- PBM binding z-score [3]: 1.03
- PBM binding z-score [4]: 0.728
- PBM binding z-score [5]: 1.38
- PBM binding z-score [6]: 3.4
- PBM binding z-score [7]: 2.63
- PBM binding z-score [8]: 3.23
- PBM binding z-score [9]: 2.83

Sequence: CAAACTAGATCAAGGTCAAAGTCGGTTTGTGCCA
- PBM binding z-score [1]: 3.72
- PBM binding z-score [2]: 3.89
- PBM binding z-score [3]: 3.29
- PBM binding z-score [4]: 2.46
- PBM binding z-score [5]: 4.18
- PBM binding z-score [6]: 3.88
- PBM binding z-score [7]: 2.96
- PBM binding z-score [8]: 4.12
- PBM binding z-score [9]: 3.73

Sequence: TAGCCTAGGACAGATCGGGCCAGTATACGCTATA
- PBM binding z-score [1]: -0.402
- PBM binding z-score [2]: -0.336
- PBM binding z-score [3]: 0.0371
- PBM binding z-score [4]: -1.01
- PBM binding z-score [5]: -0.257
- PBM binding z-score [6]: 0.511
- PBM binding z-score [7]: -0.623
- PBM binding z-score [8]: -0.85
- PBM binding z-score [9]: -0.922

Sequence: CCTAGCTGGCCAGGGTCACTCAAGCATTTCGCTT
- PBM binding z-score [1]: 2.33
- PBM binding z-score [2]: 3.05
- PBM binding z-score [3]: 2.03
- PBM binding z-score [4]: 0.326
- PBM binding z-score [5]: 3.3
- PBM binding z-score [6]: 2.88
- PBM binding z-score [7]: 0.857
- PBM binding z-score [8]: 2.36
- PBM binding z-score [9]: 0.994

Sequence: TCGTATAGGTAAACAGGTGAAAGTCCGTAAGTTA
- PBM binding z-score [1]: 1.14
- PBM binding z-score [2]: 0.368
- PBM binding z-score [3]: 0.358
- PBM binding z-score [4]: 1.41
- PBM binding z-score [5]: 0.637
- PBM binding z-score [6]: 0.794
- PBM binding z-score [7]: 0.786
- PBM binding z-score [8]: 0.883
- PBM binding z-score [9]: 0.302

Sequence: TCTTGTAGATCAACAGGAGGTTGAGAAAGATCGA
- PBM binding z-score [1]: -0.533
- PBM binding z-score [2]: 0.156
- PBM binding z-score [3]: -0.228
- PBM binding z-score [4]: 0.313
- PBM binding z-score [5]: 0.301
- PBM binding z-score [6]: -0.174
- PBM binding z-score [7]: -0.919
- PBM binding z-score [8]: -0.025
- PBM binding z-score [9]: -0.475

Sequence: CCAGACAGGAGAAAGGTAACTCAGTCTGGTACGC
- PBM binding z-score [1]: 0.0408
- PBM binding z-score [2]: 0.115
- PBM binding z-score [3]: -0.016
- PBM binding z-score [4]: -0.0562
- PBM binding z-score [5]: 0.502
- PBM binding z-score [6]: -0.00788
- PBM binding z-score [7]: -0.183
- PBM binding z-score [8]: 0.0971
- PBM binding z-score [9]: -0.102

Sequence: TCTGGTAGATCAGCAGGTTAAGAAAGCTGGCCAA
- PBM binding z-score [1]: -0.132
- PBM binding z-score [2]: -0.135
- PBM binding z-score [3]: -0.628
- PBM binding z-score [4]: 0.128
- PBM binding z-score [5]: 0.256
- PBM binding z-score [6]: 0.0552
- PBM binding z-score [7]: -0.418
- PBM binding z-score [8]: 0.0223
- PBM binding z-score [9]: -0.56

Sequence: TCGAGTAGGTTATGGGCATTCAGAATGGCGTCGA
- PBM binding z-score [1]: -0.0176
- PBM binding z-score [2]: -0.0222
- PBM binding z-score [3]: -0.106
- PBM binding z-score [4]: -0.148
- PBM binding z-score [5]: 0.459
- PBM binding z-score [6]: -0.261
- PBM binding z-score [7]: -0.66
- PBM binding z-score [8]: -0.235
- PBM binding z-score [9]: -0.437

Sequence: TGTTGTAGATCAACAGGAGGTTAAGAAAGATCGA
- PBM binding z-score [1]: 0.36
- PBM binding z-score [2]: 1.06
- PBM binding z-score [3]: 0.365
- PBM binding z-score [4]: -0.89
- PBM binding z-score [5]: 0.741
- PBM binding z-score [6]: 0.863
- PBM binding z-score [7]: -0.492
- PBM binding z-score [8]: 0.37
- PBM binding z-score [9]: -0.0284

Sequence: CAGCCTAGGTCAGGGCCAGTACAGGAGGAACGTT
- PBM binding z-score [1]: 2.81
- PBM binding z-score [2]: 3.02
- PBM binding z-score [3]: 3.74
- PBM binding z-score [4]: -0.352
- PBM binding z-score [5]: 1.45
- PBM binding z-score [6]: 2.02
- PBM binding z-score [7]: 0.539
- PBM binding z-score [8]: 0.635
- PBM binding z-score [9]: -0.209

Sequence: CATACAGGGTCAGCTAGGCCAGCGTAGGGACGGC
- PBM binding z-score [1]: 3.43
- PBM binding z-score [2]: 4.42
- PBM binding z-score [3]: 4.81
- PBM binding z-score [4]: 1.4
- PBM binding z-score [5]: 4.2
- PBM binding z-score [6]: 3.3
- PBM binding z-score [7]: 0.936
- PBM binding z-score [8]: 3.62
- PBM binding z-score [9]: 0.947

Sequence: AGATGTAGGTTAAGGGTCATTCAGGTTGGTTCGC
- PBM binding z-score [1]: 4.06
- PBM binding z-score [2]: 4.87
- PBM binding z-score [3]: 3.79
- PBM binding z-score [4]: 2.18
- PBM binding z-score [5]: 6.66
- PBM binding z-score [6]: 3.64
- PBM binding z-score [7]: 2.06
- PBM binding z-score [8]: 5.59
- PBM binding z-score [9]: 4.78

Sequence: TAGCCTAGGTCAGATCGGGCCAGTATCCGCTATA
- PBM binding z-score [1]: 2.26
- PBM binding z-score [2]: 2.39
- PBM binding z-score [3]: 3.37
- PBM binding z-score [4]: -0.366
- PBM binding z-score [5]: 1.35
- PBM binding z-score [6]: 4
- PBM binding z-score [7]: 0.15
- PBM binding z-score [8]: 0.43
- PBM binding z-score [9]: -0.329

Sequence: CGAACTAGGTCAAGGGCAGTGAATCTCCGCACGC
- PBM binding z-score [1]: 3.25
- PBM binding z-score [2]: 3.74
- PBM binding z-score [3]: 4.64
- PBM binding z-score [4]: 1.59
- PBM binding z-score [5]: 2.35
- PBM binding z-score [6]: 2.98
- PBM binding z-score [7]: 0.986
- PBM binding z-score [8]: 1.4
- PBM binding z-score [9]: 0.718

Sequence: ATCGAGAGGTCGAAGGTGAGTATACCCACCCGAA
- PBM binding z-score [1]: 1.46
- PBM binding z-score [2]: 3.28
- PBM binding z-score [3]: 2.62
- PBM binding z-score [4]: 1.02
- PBM binding z-score [5]: 4.3
- PBM binding z-score [6]: 1.82
- PBM binding z-score [7]: -0.366
- PBM binding z-score [8]: 2.42
- PBM binding z-score [9]: 0.783

Sequence: ATCGAAAGGTCGACGAGGTGAGTCTACACCGTTT
- PBM binding z-score [1]: 3.08
- PBM binding z-score [2]: 4.01
- PBM binding z-score [3]: 3.95
- PBM binding z-score [4]: 1.04
- PBM binding z-score [5]: 4.04
- PBM binding z-score [6]: 3.99
- PBM binding z-score [7]: 1.04
- PBM binding z-score [8]: 5.5
- PBM binding z-score [9]: 0.956

Sequence: GCTTACGGGGCAAAGGTTATAGCATGAATAGAAT
- PBM binding z-score [1]: 1.58
- PBM binding z-score [2]: 3.73
- PBM binding z-score [3]: 1.43
- PBM binding z-score [4]: 1.11
- PBM binding z-score [5]: 4.42
- PBM binding z-score [6]: 1.89
- PBM binding z-score [7]: -0.425
- PBM binding z-score [8]: 2.08
- PBM binding z-score [9]: -0.046

Sequence: AGACCGAGGGCAATGAGTTGATAGCACGGGTGGC
- PBM binding z-score [1]: 0.894
- PBM binding z-score [2]: 0.934
- PBM binding z-score [3]: 1.36
- PBM binding z-score [4]: 1.31
- PBM binding z-score [5]: 0.545
- PBM binding z-score [6]: 0.481
- PBM binding z-score [7]: -0.368
- PBM binding z-score [8]: 4.82
- PBM binding z-score [9]: 3.16

Sequence: CCTTACGGGTGACTCCAGGTTATAGCATCGGAGT
- PBM binding z-score [1]: 0.532
- PBM binding z-score [2]: 0.648
- PBM binding z-score [3]: 0.639
- PBM binding z-score [4]: -0.594
- PBM binding z-score [5]: 0.973
- PBM binding z-score [6]: 3.65
- PBM binding z-score [7]: 0.215
- PBM binding z-score [8]: 0.497
- PBM binding z-score [9]: 0.0105

Sequence: CGAACTACGTCATTGACAGGACAGTGAATAGTAA
- PBM binding z-score [1]: 0.0564
- PBM binding z-score [2]: 0.288
- PBM binding z-score [3]: 0.139
- PBM binding z-score [4]: 0.0473
- PBM binding z-score [5]: 0.152
- PBM binding z-score [6]: 0.0548
- PBM binding z-score [7]: -0.0847
- PBM binding z-score [8]: -0.122
- PBM binding z-score [9]: -0.012

Sequence: GCTAGCAGGCCATGTGGGTCACTCAATGACGGGC
- PBM binding z-score [1]: 1.65
- PBM binding z-score [2]: 0.945
- PBM binding z-score [3]: 1.05
- PBM binding z-score [4]: -0.752
- PBM binding z-score [5]: 0.909
- PBM binding z-score [6]: 0.759
- PBM binding z-score [7]: -0.59
- PBM binding z-score [8]: 0.49
- PBM binding z-score [9]: 0.0438

Sequence: TCTAGCAGTCCAGAGGGTCACTCAAGAGGTACGG
- PBM binding z-score [1]: 2.78
- PBM binding z-score [2]: 2.4
- PBM binding z-score [3]: 1.91
- PBM binding z-score [4]: 0.0371
- PBM binding z-score [5]: 2.54
- PBM binding z-score [6]: 1.79
- PBM binding z-score [7]: 0.000359
- PBM binding z-score [8]: 1.69
- PBM binding z-score [9]: 0.904

Sequence: AGAAAGAGGTTAAGATCAGGGAAACAGAATACAT
- PBM binding z-score [1]: 1.42
- PBM binding z-score [2]: 2.54
- PBM binding z-score [3]: 1.86
- PBM binding z-score [4]: 0.244
- PBM binding z-score [5]: 2.82
- PBM binding z-score [6]: 2.02
- PBM binding z-score [7]: 0.45
- PBM binding z-score [8]: 1.25
- PBM binding z-score [9]: 0.57

Sequence: TCTATTAGGTGAAGGGCAACCGACGAGTCCGTTT
- PBM binding z-score [1]: 1.59
- PBM binding z-score [2]: 1.07
- PBM binding z-score [3]: 1.35
- PBM binding z-score [4]: 1.57
- PBM binding z-score [5]: 0.977
- PBM binding z-score [6]: 1.42
- PBM binding z-score [7]: 0.828
- PBM binding z-score [8]: 0.783
- PBM binding z-score [9]: 1.67

Sequence: TGTGCTAGGTCAACGATGGTCAGCTAATCTGCTA
- PBM binding z-score [1]: 3.4
- PBM binding z-score [2]: 3.88
- PBM binding z-score [3]: 5.19
- PBM binding z-score [4]: 0.342
- PBM binding z-score [5]: 2.45
- PBM binding z-score [6]: 3
- PBM binding z-score [7]: 0.529
- PBM binding z-score [8]: 1.65
- PBM binding z-score [9]: -0.186
